Only some compounds are listed: those with a hit (about 1.6% of all), similar ones and a draw of the others.
KCNQ2 enhance = potentiators of rat KCNQ2 potassium channel; Potassium voltage-gated channel subfamily KQT member 2 (Rattus norvegicus), O88943; CHO-K1 KCNQ2, FluxOR thallium flux fluorescence; stronger effect = higher value; B-score at 10 µM; 310,000 compounds, 0.54% hits;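 active = fluorescence ratio B-score at least 3 SD of library B-scores, with initial fluorescence B-score within 3 of them, cut at about 5.3 in these data; same plate scores as AID 2156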;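 also: B-score of peak minus minimum over baseline fluorescence ratio after K+ and Tl+ stimulus; positive B-score means potentiation of KCNQ2 with more thallium influx and brighter signal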
Target sequence (O88943 whole entry, looked up): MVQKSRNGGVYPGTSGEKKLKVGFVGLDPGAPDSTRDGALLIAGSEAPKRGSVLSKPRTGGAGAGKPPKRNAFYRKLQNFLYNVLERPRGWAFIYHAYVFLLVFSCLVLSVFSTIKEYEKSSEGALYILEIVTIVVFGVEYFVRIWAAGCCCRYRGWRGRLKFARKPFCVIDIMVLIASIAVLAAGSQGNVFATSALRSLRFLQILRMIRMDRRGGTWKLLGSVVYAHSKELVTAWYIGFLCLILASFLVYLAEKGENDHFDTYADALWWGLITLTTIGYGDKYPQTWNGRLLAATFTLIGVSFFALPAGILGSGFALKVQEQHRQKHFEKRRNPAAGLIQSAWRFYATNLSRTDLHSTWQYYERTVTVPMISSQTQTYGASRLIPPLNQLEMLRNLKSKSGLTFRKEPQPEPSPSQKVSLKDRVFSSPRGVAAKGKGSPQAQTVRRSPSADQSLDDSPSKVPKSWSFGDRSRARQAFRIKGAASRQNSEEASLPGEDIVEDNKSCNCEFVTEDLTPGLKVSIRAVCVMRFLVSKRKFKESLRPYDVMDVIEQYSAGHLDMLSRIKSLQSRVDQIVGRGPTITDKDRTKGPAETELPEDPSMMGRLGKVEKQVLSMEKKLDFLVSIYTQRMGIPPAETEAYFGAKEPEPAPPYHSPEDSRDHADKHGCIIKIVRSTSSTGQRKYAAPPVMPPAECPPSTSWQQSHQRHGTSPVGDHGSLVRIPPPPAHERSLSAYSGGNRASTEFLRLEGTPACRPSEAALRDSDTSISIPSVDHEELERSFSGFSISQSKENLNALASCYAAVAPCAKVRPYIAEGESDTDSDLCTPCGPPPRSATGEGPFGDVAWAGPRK
KCNQ2 inh = rat KCNQ2 potassium channel inhibitors, primary screen, cell-based, CHO-K1, FluxOR thallium flux, B-score; Potassium voltage-gated channel subfamily KQT member 2 (Rattus norvegicus), O88943; B-score at 10 µM; 20 min; stronger effect = lower value; 310,000 compounds, 1.1% hits;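 active = fluorescence ratio B-score at most minus 3 library SDs, with starting brightness B-score within 2 library SDs, cut at about -5.5 in these data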
Kir21 conf inh = mouse Kir2.1 channel blockers, retest, confirmation, cell-based, FluxOR thallium flux, duplicate. shares compounds with KCNQ2 enhance. Kir2.1-expressing cells, FluxOR thallium flux fluorescence; stronger effect = lower value. Tl flux remaining, % of negative control (stronger effect = lower value), % at 10 µM. 2,300 compounds, 41% hits. AID 2032, 2009;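 active = Primary-screen hit whose thallium flux fell at least 3 control SD below untreated wells in both duplicates, with normal baseline fluorescence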;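 also: 0% = blank wells without stimulus and 100% = stimulated no-compound controls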
HEK293 Tl flux = alters thallium flux in parental HEK293 cells, Kir2.1 counter-screen; shares compounds with KCNQ2 enhance; FluxOR signal as % of negative control (100 = no effect), % at 10 µM; FluxOR thallium flux fluorescence; 0% = unstimulated blank wells; 2,300 compounds, 19% hits;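 active = dye signal at least 3 control SD above or below untreated wells in both duplicates, raw fluorescence within 3, either direction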;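 also: percent is based on the flux ratio of peak minus minimum fluorescence over baseline F0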
CHO-K1 ctr = nonspecific thallium flux increase in parental CHO-K1, confirmation, counter-screen for KCNQ2 potentiator project, cell-based, FluxOR thallium flux, duplicate; activity increase over 3SD of controls, % at 10 µM; 1,200 compounds, 43% hits; shares compounds with KCNQ2 enhance; parental CHO-K1 cells, FluxOR thallium flux fluorescence; zero = vehicle mean+3SD, 100% = vehicle-minus-blank window;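 active = signal rise of at least 3 SD above the untreated control mean, in both duplicate wells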;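 also: counter screen of KCNQ2 potentiator hits so any rise reflects channel-independent effects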
KCNQ1 sel pot = human KCNQ1 channel potentiation off-target, confirmation, selectivity assay for KCNQ2 potentiator project, cell-based, CHO, FluxOR thallium flux. shares compounds with KCNQ2 enhance. CHO KCNQ1 stable, FluxOR thallium flux fluorescence; beyond 3SD, as % of vehicle-control signal. activation over 3SD threshold, % at 10 µM. 1,200 compounds, 28% hits;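 active = fluorescence ratio rise of at least 3 SD of vehicle wells above their mean, in both replicate wells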;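 also: 0% = vehicle mean plus 3 SD and 100% = vehicle minus unstimulated blank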
KCNQ2 pot conf = rat KCNQ2 channel potentiators, confirmation, cell-based, CHO, FluxOR thallium flux, duplicate | AID 2287, 2010 | potentiation, less the hit threshold, % at 10 µM | 1,200 compounds, 68% hits | CHO-KCNQ2 cells, FluxOR thallium flux fluorescence | shares compounds with KCNQ2 enhance;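 active = fluorescence ratio rising 3 SD or more over the vehicle control mean in both replicates, plus primary screen hit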;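 also: peak minus minimum thallium fluorescence divided by baseline after K/Tl stimulus; 0% = vehicle mean plus 3 SD and 100% = vehicle minus unstimulated blank difference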
Kir2-1 sel = mouse Kir2.1 channel activation off-target, confirmation, selectivity assay for KCNQ2 potentiator project, cell-based, HEK293, FluxOR thallium flux; activity over 3SD threshold, % at 10 µM; shares compounds with KCNQ2 enhance; 1,200 compounds, 2% hits; HEK293 Kir2.1, FluxOR thallium flux fluorescence;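 active = fluorescence ratio rise of at least 3 SD above the vehicle-control mean, seen in both replicates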;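 also: 0% = vehicle mean plus 3 SD and 100% = vehicle minus no-stimulus blank window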
Numbers without * were called inactive.

`N=C1C(=O)OCC1c1ccccc1NC(=O)CN1CCOCC1` (centres undefined) gave KCNQ2 inh inactive.
For CCC1C(=O)C(CC)C(c2ccccc2)NC1c1ccccc1 (centres undefined) the results were KCNQ2 inh inactive.
For COc1ccc(-c2cn(-c3ccc(OC)cc3)c3[n+]2-c2ccccc2CC3)cc1 the results were KCNQ2 inh inactive.
Screening CSc1ccccc1C(=O)NC1CCCc2ccccc21 (centres undefined) returned KCNQ2 inh inactive.
`CCOC(=O)CSc1[nH]c2cc(OC)ccc2c1[N+](=O)[O-]` gave KCNQ2 enhance 0.03 and KCNQ2 inh inactive.
Cc1cccc(CN2CCc3c([nH]c4ccccc34)C2)c1 was read as KCNQ2 enhance 1.5, KCNQ2 inh inactive, Kir21 conf inh 43%* and HEK293 Tl flux inactive.
Screening O=C(CN1CCCC1)N1c2ccccc2Sc2ccccc21 returned KCNQ2 enhance 1.9 and KCNQ2 inh inactive.
Screening C=C(C)CNC(=S)N1CCN(C(c2ccccc2)c2ccccc2)CC1 returned KCNQ2 inh inactive.
For CCn1cc(CN2CCCC(C(=O)Nc3cccc(-c4cc5ccccc5[nH]4)c3)C2)cn1 (centres undefined) the results were KCNQ2 inh inactive.
`CN(C(=O)C1CCC(=O)N(Cc2cccc(F)c2)C1)C1CCCCC1` (centres undefined) gave KCNQ2 enhance 0.75 and KCNQ2 inh inactive.
Cc1ccc(C)c(NC(=O)CSc2nc3nc(-c4cccs4)cc(C(F)(F)F)c3c(=O)[nH]2)c1 was read as KCNQ2 enhance 6.4*, KCNQ2 inh inactive, Kir21 conf inh inactive, HEK293 Tl flux inactive, CHO-K1 ctr -8, KCNQ1 sel pot 34*, KCNQ2 pot conf -97 and Kir2-1 sel -35.
`CCN(CC(=O)NCc1ccc(Cl)cc1)C(=O)CSc1ccc(F)cc1` gave KCNQ2 inh inactive.
Screening CCCOc1ccc(C(=O)NNC(=S)NC(=O)c2ccccc2)cc1 returned KCNQ2 enhance 20*, KCNQ2 inh inactive, Kir21 conf inh inactive, HEK293 Tl flux inactive, CHO-K1 ctr -5, KCNQ1 sel pot 3.3*, KCNQ2 pot conf -18 and Kir2-1 sel -29.
Screening Cc1cc(C)c2cccc(N)c2n1 returned KCNQ2 inh inactive.
O=[N+]([O-])c1cc([N+](=O)[O-])c2cc(-c3cccnc3)[nH]c2c1 was read as KCNQ2 enhance 0.32 and KCNQ2 inh inactive.
`Cc1cc2ncn(-c3ncnc4sc5c(c34)CCCC5)c2cc1C` gave KCNQ2 inh inactive.
Screening CCC1CCCCN1C(=S)NC(=O)c1cccc([N+](=O)[O-])c1 (centres undefined) returned KCNQ2 enhance 4.1, KCNQ2 inh inactive, Kir21 conf inh inactive and HEK293 Tl flux 348%*.

Screening results from PubChem BioAssay.
